Screen size: about 5,500 compounds; about 2,000 (36%) were called active. Roughly 18% stayed inconclusive and do not appear here. Cut-off read from the data, not from the text of the source: active = normalized growth mostly below about 0.91 (no sharp cut-off); inconclusive = no clear call, values can overlap the other calls; inactive = mostly above about 0.92. The list shows a part of the results.
Assay: chemical genetic growth profiling, strain panel (AID 1159580);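 note: tested at 20 µM; growth read once vehicle control cultures reached saturation at 30 °C; 1 = growth at the plate median or of vehicle wells; lower values mean less growth of the strain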
Details: growth OD

Measured: normalized growth

NC(=O)c1ccccc1O
inactive: S. cerevisiae deletion strains, locus YJR066W, strain TOR1, stronger effect = lower value 0.999 | S. cerevisiae deletion strains, locus YKL009W, strain mrt4, stronger effect = lower value 1.01 | S. cerevisiae deletion strains, locus YKL068W, stronger effect = lower value 0.995 | S. cerevisiae deletion strains, locus YKL085W, strain MDH1 (second series), stronger effect = lower value 1 | S. cerevisiae deletion strains, locus YKL085W, strain MDH1, stronger effect = lower value 1 | S. cerevisiae deletion strains, locus YKL160W, strain elf1, stronger effect = lower value 0.985 | S. cerevisiae deletion strains, locus YKL190W, strain CNB1, stronger effect = lower value 0.998 | S. cerevisiae deletion strains, locus YKR001C, strain vps1, stronger effect = lower value 1 | S. cerevisiae deletion strains, locus YKR026C, strain gcn3, stronger effect = lower value 0.971 | S. cerevisiae deletion strains, locus YKR091W, strain srl3, stronger effect = lower value 0.971 | S. cerevisiae deletion strains, locus YLL001W, strain dnm1, stronger effect = lower value 0.909 | S. cerevisiae deletion strains, locus YLL026W, stronger effect = lower value 0.993 | S. cerevisiae deletion strains, locus YLL041C, strain sdh2, stronger effect = lower value 0.969 | S. cerevisiae deletion strains, locus YLR027C, strain aat2, stronger effect = lower value 0.981 | S. cerevisiae deletion strains, locus YLR039C, strain RIC1, stronger effect = lower value 1 | S. cerevisiae deletion strains, locus YLR058C, strain SHM2, stronger effect = lower value 1.01 | S. cerevisiae deletion strains, locus YLR102C, strain apc9, stronger effect = lower value 1.01 | S. cerevisiae deletion strains, locus YLR113W, strain HOG1, stronger effect = lower value 0.999 | S. cerevisiae deletion strains, locus YLR221C, strain rsa3, stronger effect = lower value 1.03 | S. cerevisiae deletion strains, locus YLR258W, strain gsy2, stronger effect = lower value 0.988 | S. cerevisiae deletion strains, locus YLR262C, strain YPT6 (second series), stronger effect = lower value 0.947 | S. cerevisiae deletion strains, locus YLR262C, strain YPT6, stronger effect = lower value 0.986 | S. cerevisiae deletion strains, locus YLR268W, strain sec22, stronger effect = lower value 1.04 | S. cerevisiae deletion strains, locus YLR320W, strain mms22, stronger effect = lower value 0.996 | S. cerevisiae deletion strains, locus YLR330W, strain CHS5, stronger effect = lower value 1.01 | S. cerevisiae deletion strains, locus YLR342W, strain FKS1 (second series), stronger effect = lower value 1.02 | S. cerevisiae deletion strains, locus YLR342W, strain FKS1, stronger effect = lower value 0.978 | S. cerevisiae deletion strains, locus YLR357W, strain rsc2, stronger effect = lower value 0.952 | S. cerevisiae deletion strains, locus YLR370C, strain arc18, stronger effect = lower value 0.964 | S. cerevisiae deletion strains, locus YLR371W, strain rom2, stronger effect = lower value 1.01 | S. cerevisiae deletion strains, locus YLR384C, strain iki3, stronger effect = lower value 0.963 | S. cerevisiae deletion strains, locus YLR418C, strain cdc73, stronger effect = lower value 1.02 | S. cerevisiae deletion strains, locus YML016C, strain PPZ1, stronger effect = lower value 1 | S. cerevisiae deletion strains, locus YML032C, strain rad52, stronger effect = lower value 1.01 | S. cerevisiae deletion strains, locus YML120C, strain ndi1, stronger effect = lower value 0.954 | S. cerevisiae deletion strains, locus YML124C, strain tub3, stronger effect = lower value 1.01 | S. cerevisiae deletion strains, locus YMR058W, strain fet3, stronger effect = lower value 0.987 | S. cerevisiae deletion strains, locus YMR078C, strain ctf18, stronger effect = lower value 1 | S. cerevisiae deletion strains, locus YMR125W, strain sto1, stronger effect = lower value 0.962 | S. cerevisiae deletion strains, locus YMR129W, stronger effect = lower value 0.974 | S. cerevisiae deletion strains, locus YMR205C, strain PFK2, stronger effect = lower value 0.978 | S. cerevisiae deletion strains, locus YMR223W, strain ubp8, stronger effect = lower value 0.988 | S. cerevisiae deletion strains, locus YMR231W, strain pep5, stronger effect = lower value 0.965 | S. cerevisiae deletion strains, locus YMR307W, strain GAS1, stronger effect = lower value 1.03 | S. cerevisiae deletion strains, locus YNL067W, strain RPL9B, stronger effect = lower value 0.99 | S. cerevisiae deletion strains, locus YNL071W, strain lat1, stronger effect = lower value 0.974 | S. cerevisiae deletion strains, locus YNL183C, strain NPR1, stronger effect = lower value 0.985 | S. cerevisiae deletion strains, locus YNL209W, strain ssb2, stronger effect = lower value 0.98 | S. cerevisiae deletion strains, locus YNL233W, strain BNI4, stronger effect = lower value 1 | S. cerevisiae deletion strains, locus YNL248C, strain rpa49, stronger effect = lower value 0.982 | S. cerevisiae deletion strains, locus YNL250W, strain rad50, stronger effect = lower value 1 | S. cerevisiae deletion strains, locus YNL271C, strain bni1, stronger effect = lower value 1.02 | S. cerevisiae deletion strains, locus YNL298W, strain CLA4, stronger effect = lower value 1.02 | S. cerevisiae deletion strains, locus YNL307C, strain MCK1, stronger effect = lower value 1.02 | S. cerevisiae deletion strains, locus YNL322C, strain KRE1 (second series), stronger effect = lower value 0.954 | S. cerevisiae deletion strains, locus YNL322C, strain KRE1, stronger effect = lower value 0.998 | S. cerevisiae deletion strains, locus YNR049C, strain mso1, stronger effect = lower value 0.974 | S. cerevisiae deletion strains, locus YNR052C, strain pop2, stronger effect = lower value 1.01 | S. cerevisiae deletion strains, locus YOL006C, strain TOP1, stronger effect = lower value 0.998 | S. cerevisiae deletion strains, locus YOL012C, strain htz1 1.16 | S. cerevisiae deletion strains, locus YOL147C, strain pex11, stronger effect = lower value 1.01 | S. cerevisiae deletion strains, locus YOR001W, strain rrp6, stronger effect = lower value 0.957 | S. cerevisiae deletion strains, locus YOR061W, strain CKA2, stronger effect = lower value 1 | S. cerevisiae deletion strains, locus YOR069W, strain VPS5, stronger effect = lower value 1 | S. cerevisiae deletion strains, locus YOR070C, strain gyp1, stronger effect = lower value 1 | S. cerevisiae deletion strains, locus YOR080W, strain dia2, stronger effect = lower value 0.981 | S. cerevisiae deletion strains, locus YOR083W, strain WHI5, stronger effect = lower value 0.957 | S. cerevisiae deletion strains, locus YOR106W, strain vam3, stronger effect = lower value 0.94 | S. cerevisiae deletion strains, locus YOR136W, strain idh2, stronger effect = lower value 0.989 | S. cerevisiae deletion strains, locus YOR144C, strain elg1, stronger effect = lower value 1 | S. cerevisiae deletion strains, locus YOR184W, strain ser1, stronger effect = lower value 0.895 | S. cerevisiae deletion strains, locus YOR231W, strain MKK1, stronger effect = lower value 1.03 | S. cerevisiae deletion strains, locus YOR265W, strain rbl2, stronger effect = lower value 0.98 | S. cerevisiae deletion strains, locus YOR270C, strain vph1, stronger effect = lower value 0.963 | S. cerevisiae deletion strains, locus YOR290C, strain snf2, stronger effect = lower value 0.999 | S. cerevisiae deletion strains, locus YOR316C, strain cot1, stronger effect = lower value 1 | S. cerevisiae deletion strains, locus YPL051W, strain arl3, stronger effect = lower value 1.01 | S. cerevisiae deletion strains, locus YPL078C, strain atp4, stronger effect = lower value 0.94 | S. cerevisiae deletion strains, locus YPL106C, strain sse1, stronger effect = lower value 0.936 | S. cerevisiae deletion strains, locus YPL240C, strain hsp82, stronger effect = lower value 0.977 | S. cerevisiae deletion strains, locus YPL241C, strain CIN2, stronger effect = lower value 1.01 | S. cerevisiae deletion strains, locus YPL256C, strain CLN2, stronger effect = lower value 1.05 | S. cerevisiae deletion strains, locus YPR119W, strain clb2, stronger effect = lower value 0.999 | S. cerevisiae deletion strains, locus YPR141C, strain kar3, stronger effect = lower value 1.01 | S. cerevisiae deletion strains, locus YPR163C, strain tif3, stronger effect = lower value 1.01 | S. cerevisiae deletion strains, locus YPR167C, strain met16, stronger effect = lower value 1.01 | S. cerevisiae deletion strains, strain wtn01, stronger effect = lower value 1.03 | S. cerevisiae strains, strain wild type, stronger effect = lower value 1.01

Reference: PubChem BioAssay AID1159580 (chemical genetic matrix, 2015)
